# Laboratory results from PubChem BioAssay (EPA / NIEHS).
# Results filed as inconclusive are left out. More than one record can exist for a structure, and the calls need not agree. Active and inactive are the calls of the source. How the source made its calls: active means hit-call score of the fitted dose curve at least 0.9, where 1 is the maximum; inconclusive means response in the unintended direction; inactive means score below 0.9.
# Key:
# [1] = target: Cellular tumor antigen p53 (Homo sapiens) (UniProt P04637); experiment: TOX21_p53_BLA_p5_ratio: Tox21 HCT-116 p53 Agonism Beta-lactamase Assay, Ratio, Phase 5 (AID 2283599)
# Summary of the method: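 HCT-116 p53-bla cells (4000/well) plated 5 h, dosed with compound (217-fold DMSO dilution) for 16 h at 37 C; CCF4-AM substrate 2 h at room temperature. Activity is the 460/530 nm emission ratio (405 nm excitation), fitted in gain-of-signal direction versus DMSO.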
# [2] = TOX21_p53_BLA_p5_viability: Viability Assessment in the Tox21 HCT-116 p53 Agonism Beta-lactamase Assay, Phase 5 (AID 2283600)
# Summary of the method: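 ATP luminescence (CellTiter-Glo, 30 min, RT) served as the viability read-out, with loss of signal indicating cytotoxicity. Compounds in DMSO were pinned at a 217-fold dilution onto 4000 cells/well and incubated 16 h, 37C.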
# [3] = target: Cellular tumor antigen p53 (Homo sapiens) (UniProt P04637); experiment: TOX21_p53_BLA_p4_ratio: Tox21 HCT-116 p53 Agonism Beta-lactamase Assay, Ratio, Phase 4 (AID 2283601)
# Summary of the method: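 HCT-116 p53 beta-lactamase reporter cells (4000/well) preincubated 5 h, then compound (217-fold dilution of DMSO stock) for 16 h at 37C. CCF4-AM substrate added 2 h at room temperature; 460/530 nm emission ratio fitted upward versus DMSO.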
# [4] = Tanguay_ZF_120hpf_MORT_legacy: (Legacy) Oregon State University Tanguay Lab 120 Hour Post-fertilization zebrafish Assay for Mortality (AID 2283633);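 on AC50: fitted as increase in binary mortality versus DMSO negative control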
# Summary of the method: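 Brightfield scoring of embryo death (binary) at 24 and 120 hpf; static exposure 6–120 hpf, 28C, sealed and foil-covered. Pronase-dechorionated 5D wild-type larvae, single embryo per well. DMSO 0.64% v/v; trimethyltin chloride 5uM positive control.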
# [5] = Tanguay_ZF_120hpf_YSE_legacy: (Legacy) Oregon State University Tanguay Lab 120 Hour Post-fertilization zebrafish Assay for Yolk Sac Edema (AID 2283634);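 on AC50: actives raise the incidence of yolk sac edema above the DMSO baseline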
# Summary of the method: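 Binary brightfield scoring of yolk sac edema at 120 hpf; DMSO baseline, gain-of-signal fitting. Dechorionated 5D larvae, one per well, static exposure 6–120 hpf, 28C, 0.64% DMSO. Dead embryos not scored.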
# [6] = Tanguay_ZF_120hpf_EYE_legacy: (Legacy) Oregon State University Tanguay Lab 120 Hour Post-fertilization zebrafish Assay for Eye Malformation (AID 2283636);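 further: binary presence or absence of eye malformation scored by brightfield in 120 hpf larvae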
# Summary of the method: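 5D wild-type embryos, pronase-dechorionated at 4 hpf; static exposure 6–120 hpf, 28C, dark; DMSO 0.64% final; 5uM trimethyltin chloride positive control. Binary eye-defect scoring at 120 hpf; dead embryos not scored.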
# [7] = Tanguay_ZF_120hpf_SNOU_legacy: (Legacy) Oregon State University Tanguay Lab 120 Hour Post-fertilization zebrafish Assay for Snout Malformation (AID 2283637)
# Summary of the method: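 Binary brightfield scoring of snout malformation at 120 hpf. Dechorionated 5D wild-type embryos, one per well, static exposure from 6 hpf at 28C, sealed and dark; final DMSO 0.64% (vol/vol), DMSO as baseline; 5uM trimethyltin chloride positive control.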
# [8] = Tanguay_ZF_120hpf_OTIC_legacy: (Legacy) Oregon State University Tanguay Lab 120 Hour Post-fertilization zebrafish Assay for Otic Vesicle Malformation (AID 2283639)
# Summary of the method: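 Binary scoring of otic vesicle defects at 120 hpf in zebrafish (Tropical 5D) held under static exposure at 28C, sealed and shaded, with final DMSO 0.64%. Embryos dying by 24 or 120 hpf excluded; fitted positively against DMSO.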
# [9] = Tanguay_ZF_120hpf_PE_legacy: (Legacy) Oregon State University Tanguay Lab 120 Hour Post-fertilization zebrafish Assay for Pericardial Edema (AID 2283640);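 on AC50: potency for increased incidence of pericardial edema versus DMSO baseline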
# Summary of the method: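 Static waterborne exposure, 5D wild-type embryos, 28C, to 120 hpf; final DMSO 0.64% (vol/vol). Binary PE call at 120 hpf by brightfield; fitted upward vs DMSO baseline. 5uM trimethyltin chloride as positive control.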
# [10] = Tanguay_ZF_120hpf_BRAI_legacy: (Legacy) Oregon State University Tanguay Lab 120 Hour Post-fertilization zebrafish Assay for Brain Malformation (AID 2283641)
# Summary of the method: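 Read-out: binary brain morphology call at 120 hpf (brightfield), fitted in gain-of-signal direction vs DMSO. Wild-type Tropical 5D embryos, static exposure, 28C, 0.64% DMSO final; 5uM trimethyltin chloride as positive control.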
# [11] = Tanguay_ZF_120hpf_SOMI_legacy: (Legacy) Oregon State University Tanguay Lab 120 Hour Post-fertilization zebrafish Assay for Somite Malformation (AID 2283647)
# Summary of the method: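 Binary brightfield scoring of somite defects at 120 hpf in 5D wild-type larvae; one dechorionated embryo per well, static exposure from 6 hpf, 28C, sealed and dark. Final DMSO 0.64%; trimethyltin chloride 5uM positive control.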
# [12] = Tanguay_ZF_120hpf_PFIN_legacy: (Legacy) Oregon State University Tanguay Lab 120 Hour Post-fertilization zebrafish Assay for Pectoral Fin Malformation (AID 2283648);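 further: each larva judged yes or no for fin defect by brightfield with dead larvae skipped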
# Summary of the method: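 Binary pectoral fin malformation call at 120 hpf by brightfield microscopy; 5D wild-type zebrafish, chorion removed at 4 hpf, one embryo per well from 6 hpf, static exposure at 28C; DMSO (0.64% final) as baseline.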
# [13] = Tanguay_ZF_120hpf_CFIN_legacy: (Legacy) Oregon State University Tanguay Lab 120 Hour Post-fertilization zebrafish Assay for Caudal Fin Malformation (AID 2283649)
# Summary of the method: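 Dechorionated 5D wild-type zebrafish, static exposure 6–120 hpf, 28C, sealed and dark, 0.64% v/v DMSO final. Binary fin-malformation call at 120 hpf, brightfield; gain of signal vs DMSO baseline.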
# [14] = Tanguay_ZF_120hpf_PIG_legacy: (Legacy) Oregon State University Tanguay Lab 120 Hour Post-fertilization zebrafish Assay for Pigmentation Malformation (AID 2283650);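 further: dechorionated Tropical 5D zebrafish embryos exposed singly from 6 to 120 hpf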
# Summary of the method: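 Brightfield scoring of pigmentation malformation at 120 hpf, recorded as binary present/absent per larva. Exposure: dechorionated 5D wild-type embryos, one per well, static from 6 hpf at 28C, final DMSO 0.64% (vol/vol). Dead embryos not scored.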
# [15] = Tanguay_ZF_120hpf_JAW_legacy: (Legacy) Oregon State University Tanguay Lab 120 Hour Post-fertilization zebrafish Assay for Jaw Malformation (AID 2283638);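 on AC50: active means more embryos with jaw malformation than DMSO controls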
# Summary of the method: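 Binary jaw-malformation calls at 120 hpf by brightfield imaging; DMSO (0.64% v/v) = baseline. Embryos: 5D wild-type, pronase-dechorionated, one per well from 6 hpf, static exposure, 28C, sealed, dark.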
# [16] = Tanguay_ZF_120hpf_SWIM_legacy: (Legacy) Oregon State University Tanguay Lab 120 Hour Post-fertilization zebrafish Assay for Swim Bladder Malformation (AID 2283654);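 further: swim bladder malformation in each larva scored yes or no under brightfield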
# Summary of the method: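 Tropical 5D embryos dechorionated at 4 hpf; 1 embryo/well from 6 hpf; static, sealed, dark exposure at 28C until 120 hpf; final DMSO 0.64%; 5uM trimethyltin chloride positive control; swim bladder defect recorded yes/no; dead embryos not scored.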
# [17] = Tanguay_ZF_120hpf_CIRC_legacy: (Legacy) Oregon State University Tanguay Lab 120 Hour Post-fertilization zebrafish Assay for Circulatory Malformation (AID 2283651)
# Summary of the method: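 Binary circulatory malformation call at 120 hpf by brightfield imaging of zebrafish larvae; chorion removed at 4 hpf, static exposure from 6 hpf in sealed dark plates at 28C, final DMSO 0.64%; non-mortality endpoints skipped if embryo died.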
# Sequence of Cellular tumor antigen p53 (Homo sapiens) (P04637 whole entry, looked up): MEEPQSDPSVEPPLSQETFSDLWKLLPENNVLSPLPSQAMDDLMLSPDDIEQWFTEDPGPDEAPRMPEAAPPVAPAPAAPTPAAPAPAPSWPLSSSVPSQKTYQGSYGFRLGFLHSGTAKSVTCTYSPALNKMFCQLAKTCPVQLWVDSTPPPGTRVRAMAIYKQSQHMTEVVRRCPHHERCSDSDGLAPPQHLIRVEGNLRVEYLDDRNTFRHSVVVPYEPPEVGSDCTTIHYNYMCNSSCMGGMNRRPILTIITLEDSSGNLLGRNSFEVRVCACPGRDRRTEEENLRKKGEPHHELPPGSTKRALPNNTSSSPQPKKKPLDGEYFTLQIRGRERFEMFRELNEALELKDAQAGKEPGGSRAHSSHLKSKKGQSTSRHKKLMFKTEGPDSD
smiles,measurement,setting,value
CC[C@H](c1ccc(O)cc1)[C@@H](CC)c1ccc(O)cc1,AC50,[1],67.1 µM (active)
same,outcome,[1],inactive
same,AC50,[2],75.7 µM (active)
same,outcome,[2],inactive
same,AC50,[3],60.1 µM (active)
same,outcome,[3],inactive
same,outcome,[4],inactive
same,outcome,[5],inactive
same,outcome,[6],inactive
same,outcome,[7],inactive
same,outcome,[8],inactive
same,outcome,[9],inactive
same,outcome,[10],inactive
same,outcome,[11],inactive
same,outcome,[12],inactive
same,outcome,[13],inactive
same,outcome,[14],inactive
Oc1cccc(O)c1,outcome,[1],inactive
same,outcome,[2],inactive
same,outcome,[3],inactive
same,outcome,[4],inactive
same,outcome,[5],inactive
same,outcome,[6],inactive
same,outcome,[7],inactive
same,outcome,[15],inactive
same,outcome,[8],inactive
same,outcome,[9],inactive
same,outcome,[10],inactive
same,outcome,[11],inactive
same,outcome,[14],inactive
same,outcome,[16],inactive
Cc1oc(-c2ccccc2)nc1CCOc1ccc(C[C@H](Nc2ccccc2C(=O)c2ccccc2)C(=O)O)cc1,AC50,[1],56 µM (active)
same,AC50,[2],15.5 µM (active)
same,AC50,[3],41.6 µM (active)
same,AC50,[4],12.9 µM (active)
same,outcome,[5],inactive
same,outcome,[6],inactive
same,outcome,[7],inactive
same,outcome,[8],inactive
same,outcome,[9],inactive
same,outcome,[10],inactive
same,outcome,[11],inactive
same,outcome,[12],inactive
same,outcome,[13],inactive
same,outcome,[14],inactive
same,outcome,[16],inactive
c1ccc2c(c1)Cc1ccccc1-2,AC50,[1],87.3 µM (active)
same,outcome,[1],inactive
same,outcome,[2],inactive
same,outcome,[3],inactive
same,outcome,[4],inactive
same,outcome,[5],inactive
same,outcome,[6],inactive
same,outcome,[7],inactive
same,outcome,[15],inactive
same,outcome,[8],inactive
same,outcome,[9],inactive
same,outcome,[10],inactive
same,outcome,[11],inactive
same,outcome,[13],inactive
same,outcome,[14],inactive
same,outcome,[16],inactive
Cc1ccc(S(=O)(=O)O)c(C)c1,outcome,[1],inactive
same,outcome,[2],inactive
same,outcome,[3],inactive
Oc1cc2ccccc2c2ccccc12,AC50,[1],11.6 µM (active)
same,AC50,[2],13.3 µM (active)
same,AC50,[3],20.4 µM (active)
same,AC50,[4],14 µM (active)
same,AC50,[5],38.3 µM (active)
same,AC50,[6],40 µM (active)
same,AC50,[7],14.3 µM (active)
same,AC50,[15],9.87 µM (active)
same,AC50,[8],10.8 µM (active)
same,AC50,[9],31.9 µM (active)
same,AC50,[10],36.2 µM (active)
same,AC50,[11],12.4 µM (active)
same,AC50,[12],12.1 µM (active)
same,AC50,[13],36.5 µM (active)
same,AC50,[14],12.9 µM (active)
same,AC50,[16],10.3 µM (active)
CC(=O)NC1(c2cccc(F)c2)CCN(CC[C@@]2(c3ccc(Cl)c(Cl)c3)CN(c3ccccc3)C(=O)CO2)CC1,AC50,[1],70.3 µM (active)
same,AC50,[2],60.3 µM (active)
same,AC50,[3],65 µM (active)
same,outcome,[4],inactive
same,outcome,[5],inactive
same,outcome,[6],inactive
same,outcome,[7],inactive
same,outcome,[8],inactive
same,outcome,[9],inactive
same,outcome,[10],inactive
same,outcome,[11],inactive
same,outcome,[12],inactive
same,outcome,[13],inactive
same,outcome,[14],inactive
same,outcome,[17],inactive
same,outcome,[16],inactive
CC1=C(/C=C/C(C)=C/C=C/C(C)=C/C(=O)O)C(C)(C)CCC1,AC50,[1],86.9 µM (active)
same,outcome,[1],inactive
same,outcome,[2],inactive
same,outcome,[3],inactive
same,AC50,[4],1.54 µM (active)
same,AC50,[5],0.214 µM (active)
same,AC50,[6],0.0999 µM (active)
same,AC50,[7],0.183 µM (active)
same,AC50,[15],0.144 µM (active)
same,AC50,[8],0.211 µM (active)
same,AC50,[9],0.193 µM (active)
same,AC50,[10],0.237 µM (active)
same,AC50,[11],0.323 µM (active)
same,AC50,[12],0.248 µM (active)
same,AC50,[13],0.186 µM (active)
same,AC50,[14],0.252 µM (active)
same,outcome,[17],inactive
same,outcome,[16],inactive
